Assay [1] is described as follows: selective activators of receptor GPR55 – imaging, U2OS cells, beta-arrestin-GFP redistribution, primary screen (AID 1961).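 Further: U2OS osteosarcoma cells stably expressing GPR55 and beta-arrestin-GFP.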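 On activation: plate controls were DMSO negative control for no effect and LPI positive control for full effect.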 To be noted: measured here: cytotoxicity, cells analyzed, at 10 µM.
Assay [2] addresses G-protein coupled receptor 55 (Homo sapiens) (UniProt Q9Y2T6). Described as above. The note with it: at 10 µM, stronger effect = higher value.

For 42 compounds, cell count and activation results are on record in PubChem BioAssay AID1961 (Sanford-Burnham Center for Chemical Genomics, 2009).

Hit rate of the full screen: of about 290,000 compounds, about 140 (0.048%) were called active.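 How the source made its calls: active means activation above 40% with more than 50 cells counted in the well; inconclusive means wells holding fewer than 50 cells, flagged as toxic or sparse; inactive means the rest.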 The sample as a whole holds a higher share of actives than the screen did.

Chain of G-protein coupled receptor 55 (Homo sapiens) (Q9Y2T6 whole entry, looked up): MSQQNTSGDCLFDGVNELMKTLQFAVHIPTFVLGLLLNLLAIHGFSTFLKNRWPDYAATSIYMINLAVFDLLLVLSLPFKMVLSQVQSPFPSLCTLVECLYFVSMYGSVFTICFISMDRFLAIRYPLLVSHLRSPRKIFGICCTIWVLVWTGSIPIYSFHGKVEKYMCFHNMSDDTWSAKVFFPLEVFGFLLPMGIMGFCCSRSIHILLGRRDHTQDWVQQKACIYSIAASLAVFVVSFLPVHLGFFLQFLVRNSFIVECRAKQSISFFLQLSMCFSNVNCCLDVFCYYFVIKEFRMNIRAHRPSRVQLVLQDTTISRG

Take `COC(=O)c1cc(OC)c(OC)cc1NC(=O)CC1CCCCC1`: the cell count in assay [1] amounted to 320 cells. Also, the activation in assay [2] was -0.2% (inactive).

In assay [1], `O=S(=O)(c1cccc(-c2nn3c(-c4ccncc4)nnc3s2)c1)N1CCOCC1` displayed a cell count of 342 cells. For the same compound, in assay [2], the activation was -0.2% (inactive).

For `CCOCCCNc1nc2c(C)cccn2c(=O)c1/C=C1\SC(=S)N(CC(C)C)C1=O`, the cell count in assay [1] came out at 348 cells. The activation in assay [2] is 1% (inactive).

For the compound `CC(NC(=O)Cn1nc(C(F)(F)F)c2c1CCC2)c1ccccc1` (centres undefined), the cell count in assay [1] worked out at 371 cells. Besides, the activation in assay [2] is -0.2% (inactive).

`Cc1nc(Cl)sc1C(=O)Nc1cc(F)cc(F)c1` yielded a cell count in assay [1] of 356 cells. Besides, the activation in assay [2] is -0.2% (inactive).

`CNc1nc(-c2ccc(Cl)cc2)cs1` registered a cell count in assay [1] of 302 cells. Moreover, the activation in assay [2] is -1% (inactive).

Turning to `CCOCCCNc1nc2c(C)cccn2c(=O)c1/C=C1\SC(=S)N(C(C)CC)C1=O` (centres undefined), the cell count in assay [1] came out at 390 cells. In assay [2], the activation was 69.7% (active).

With `O=[N+]([O-])c1ccc(N/N=C/c2sc(N3CCOCC3)nc2-c2ccccc2)c(S(=O)(=O)Nc2ccc(Cl)cc2)c1`, the cell count in assay [1] was found to be 392 cells. In assay [2], the activation was 18% (inactive).

In turn, `CCCc1nnc2n1N=C(c1ccc(-c3cc(Cl)ccc3Cl)o1)CS2` yielded a cell count in assay [1] of 356 cells. Moreover, the activation in assay [2] was 142% (active).

As to `c1ccc(-c2cnn3c(-c4ccccc4)c(-c4ccccc4)nc3n2)cc1`, the cell count in assay [1] came out at 310 cells. In addition, in assay [2], the activation was 42.5% (active).

In turn, `COc1ccccc1N1CCN(C2CCN(C(=O)COc3ccccc3)CC2)CC1` yielded a cell count in assay [1] of 401 cells. Moreover, in assay [2], the activation is -0.1% (inactive).

In assay [1], `CCOc1ccc2nc(Cl)sc2c1` came in with a cell count of 247 cells. In addition, the activation in assay [2] was -0.1% (inactive).

`O=[N+]([O-])c1ccc(/C=C/C2=NN(c3ccccc3)C(c3ccco3)C2)o1` (centres undefined) had a cell count in assay [1] of 231 cells. For the same compound, in assay [2], the activation is 21.7% (inactive).

Compound `CCOc1ccccc1C(=O)Oc1ccc2ccc(=O)oc2c1` showed a cell count in assay [1] of 397 cells. For the same compound, in assay [2], the activation is 0.9% (inactive).

Consider `Cc1cccc(CC(=O)N2CCOCC2)c1`, for which the cell count in assay [1] was 411 cells. The activation in assay [2] is 1.4% (inactive).

As for `CS(=O)(=O)N(CC(=O)NCCc1ccccc1)C1CCCCC1`, the cell count in assay [1] was determined as 388 cells. Further, the activation in assay [2] was -0.1% (inactive).

Compound `COc1ccc(-c2cc(C(F)(F)F)nc(SCC(=O)Nc3ccc4c(c3)OCO4)n2)cc1` had a cell count in assay [1] of 399 cells. The activation in assay [2] was -0.2% (inactive).

In turn, `COc1ccc(OC)c(C2=Nn3c(nnc3-c3cccc(OC(C)C)c3)SC2)c1` yielded a cell count in assay [1] of 301 cells. The activation in assay [2] was -0.2% (inactive).

In the case of `COc1cc(/C=C/c2cc(OC(C)=O)c3ccccc3n2)c(OC(C)=O)c([N+](=O)[O-])c1`, the cell count in assay [1] came to 366 cells. In addition, the activation in assay [2] is 0.2% (inactive).

`CN1/C(=C\C(=S)NC(=O)c2ccccc2Cl)C(C)(C)c2ccccc21` came in with a cell count in assay [1] of 357 cells. Moreover, in assay [2], the activation was -0.2% (inactive).

`CCCN1C(=O)/C(=C/c2c(NCCCOCC)nc3c(C)cccn3c2=O)SC1=S` yielded a cell count in assay [1] of 462 cells. The activation in assay [2] is 5.7% (inactive).

Regarding `COc1ccc(S(=O)(=O)NCCSC(C)(C)C)cc1Cl`, the cell count in assay [1] was 346 cells. The activation in assay [2] is -0.1% (inactive).

Consider `CCc1ccccc1NC(=O)c1ccc(-c2csc(C)n2)cc1`, for which the cell count in assay [1] stood at 398 cells. Besides, the activation in assay [2] was -0.1% (inactive).

In assay [1], `COc1ccccc1NS(=O)(=O)c1cc([N+](=O)[O-])ccc1N/N=C/c1sc(N2CCOCC2)nc1-c1ccccc1` returned a cell count of 331 cells. Besides, the activation in assay [2] is 48.8% (active).

In turn, `COc1ccc(C2CC(c3ccc(F)cc3)=NN2c2ccccc2)cc1OC` (centres undefined) showed a cell count in assay [1] of 391 cells. The activation in assay [2] was -0.1% (inactive).

In assay [1], `Cc1ccc(SC[C@H](CC(C)C)N2CCN(CCc3ccccc3)CCC2=O)cc1` registered a cell count of 305 cells. Also, in assay [2], the activation was 193% (active).

Compound `O=C(O)c1ccc(NC(=O)c2ccc3c(c2)C(=O)N(c2ccccc2)C3=O)cc1` had a cell count in assay [1] of 374 cells. For the same compound, in assay [2], the activation is -0.1% (inactive).

In assay [1], `CC(C)N1CCN(Cc2ccc(C#CC(C)(C)O)s2)CC1CCO` (centres undefined) registered a cell count of 368 cells. For the same compound, the activation in assay [2] is 0.3% (inactive).

`CCOc1ccc(S(=O)(=O)Nc2ccc(C(=O)N3CCCC3)cc2)cc1C(N)=O`: the cell count in assay [1] is 319 cells. Moreover, the activation in assay [2] is 0% (inactive).

In assay [1], `CCOc1cccc(-c2nnc3n2N=C(c2cc(OC)ccc2OC)CS3)c1` had a cell count of 276 cells. Moreover, in assay [2], the activation is 100% (active).

In assay [1], `CSc1ccccc1OCc1cc(C(=O)N2CCc3sccc3C2)no1` showed a cell count of 327 cells. Also, the activation in assay [2] is -0.2% (inactive).

In turn, `Cc1nnc(SC(C)C)n(N)c1=O` gave a cell count in assay [1] of 256 cells. Also, the activation in assay [2] was -1.1% (inactive).

As to `CCCCCCCCCCOC(=O)Cn1c(COc2ccccc2OC)[n+](C)c2ccccc21`, the cell count in assay [1] was 361 cells. In addition, the activation in assay [2] is 32.1% (inactive).

Compound `CCOc1ccc2nc(SCC(=O)N3c4ccccc4Sc4ccccc43)sc2c1` returned a cell count in assay [1] of 319 cells. Besides, the activation in assay [2] is 16.7% (inactive).

In assay [1], `FC(F)(F)c1cc(C(F)(F)F)c2ccc(N/N=C/c3cccc(Cl)c3)nc2n1` yielded a cell count of 390 cells. In addition, the activation in assay [2] is 59.1% (active).

In the case of `CCn1nc(C)c(CN2CCC(C(=O)Nc3cccc(-c4cccc(Cl)c4)c3)CC2)c1C`, in assay [1], the cell count stood at 372 cells. Besides, in assay [2], the activation was 0% (inactive).

`CCN(CC)C(=O)CSc1nnc(-c2ccccc2)n1-c1ccccc1` showed a cell count in assay [1] of 281 cells. In assay [2], the activation was 0.2% (inactive).

`Cc1nc2ccc(NC(=O)CCC3CCCC3)cc2s1` yielded a cell count in assay [1] of 329 cells. For the same compound, the activation in assay [2] is -0.1% (inactive).

With `O=C(NCCN1CCOCC1)c1cc(-c2ccco2)on1`, the cell count in assay [1] amounted to 315 cells. Besides, the activation in assay [2] was -0.1% (inactive).

With `N#Cc1c2n(c(=S)n(-c3ccc(F)cc3)c1=O)CCCCC2`, in assay [1], the cell count is 250 cells. Besides, the activation in assay [2] is -0.3% (inactive).

In assay [1], `Clc1ccc(OCc2cn3ccccc3n2)c2ncccc12` returned a cell count of 448 cells. The activation in assay [2] was -0.1% (inactive).

In the case of `CCOC(=O)N1CCN(C(=O)c2ccc3c(c2)N(Cc2cccc(Cl)c2)C(=O)c2ccccc2S3=O)CC1` (centres undefined), the cell count in assay [1] came out at 331 cells. The activation in assay [2] was 21.2% (inactive).
